Bioassay records as filed in PubChem BioAssay.
Most compounds without a hit are left out; they make up all but 4.1% or so of the library.
Mdm2 MdmX PPI – human Mdm2/MdmX binding inhibition; O15151+Q00987; SaOS-2 split-luciferase Mdm2/MdmX complementation, luminescence; inhibition, % at 8 µM; 330,000 tested, 3% active; AID 485346;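 active = inhibition of at least 50% at 8 µM in the primary screen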
Gli-Sufu block – Gli-Sufu pathway antagonism; Sufu-KO-LIGHT fibroblasts, Gli luciferase reporter luminescence; AID 588413; inhibition, % at 5 µM; 340,000 tested, 0.74% active;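 active = inhibition above about 55%, limit read from the data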
aSyn 5UTR inh – MLPCN primary screen, SNCA 5' untranslated region | alpha-synuclein 5'UTR reporter, inhibitor activity | inhibition, % (tested at 7.5 µM) | 300,000 tested, 0.82% active; in the data active = inhibition above about 60%;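 also: H4 neuroglioblastoma cells stably carrying SNCA 5'UTR luciferase fusion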
KLF5 inhibitor – kruppel-like factor 5 inhibition; inhibition, % at 5 µM; DLD-1 KLF5 promoter-luciferase reporter, luminescence; AID 1700; 290,000 tested, 0.23% active;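 active = inhibition above a per-plate limit of that plate's mean compound inhibition plus 3 SD, cut at about 60% in these data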;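 also: higher means less KLF5 promoter-driven luciferase light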
Jurkat NFkB inh – lowers PMA/ionomycin-induced NF-kB signal in Jurkat cells | PMA/ionomycin-induced NF-kB luciferase reporter, luminescence | inhibition, % at 4 µM | 330,000 tested, 0.53% active | AID 435003; in the data active = inhibition above about 50%
697 NFkB inh – inhibitors of the PMA/ionomycin-induced NF-kB reporter in 697 B cells; 330,000 tested, 0.33% active; 697 B-cell NF-kB luciferase reporter, 16 h; AID 435022; inhibition, % at 4 µM; in the data active = inhibition above about 35%
Gli-Sufu confirm – confirmation of Gli-SUFU pathway antagonists; shares compounds with Gli-Sufu block; Sufu-KO-LIGHT cells, Gli luciferase reporter, luminescence; inhibition, % at 5 µM; 2,500 tested, 40% active;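 active = mean inhibition at 5 µM reaching about 45%, limit read from the data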
Gli cytotox – cytotoxicity counter-screen for Gli-SUFU antagonists; Sufu-KO-LIGHT cells cytotoxicity, ATP luminescence; shares compounds with Gli-Sufu block; 2,500 tested, 32% active; cytotoxicity, % at 5 µM;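 active = mean cytotoxicity at 5 µM above about 25%, limit read from the data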;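 also: cells exposed to compound overnight for roughly 16 to 18 hours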
Wnt3a counter – counter-screen for Gli-SUFU antagonists: Wnt3a reporter inhibition. shares compounds with Gli-Sufu block. Wnt-LIGHT cells, Wnt3a-driven luciferase reporter, luminescence. inhibition, % at 6.25 µM. 2,500 tested, 20% active. AID 651995;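 active = mean inhibition above about 25%, limit read from the data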
Of the large screens only hits and unclear results are named; the others gave an inactive call (follow-up assays come after a bar, where shown).

Nn1c(SCC(=O)NC2CCS(=O)(=O)C2)nc2scc(-c3ccccc3)c2c1=O (centres undefined)	none (no result: aSyn 5UTR inh, KLF5 inhibitor) | Gli-Sufu confirm inactive | Gli cytotox inactive | Wnt3a counter inactive
Cn1nc(-c2ccc(C(=O)N3CCN(Cc4ccccc4)CC3)cc2)c2ccccc2c1=O	none | Gli-Sufu confirm inactive | Gli cytotox inactive | Wnt3a counter inactive
CCN1CCN(Cc2ccc(NC(=O)c3ccc(C)c(NC(=O)c4ccnnc4)c3)cc2C(F)(F)F)CC1	none (no result: KLF5 inhibitor)
Cc1nc2ccccc2n1Cc1ccc(Br)cc1	Gli-Sufu block 61.7 (no result: KLF5 inhibitor) | Gli-Sufu confirm 58.9 | Gli cytotox 27.6 | Wnt3a counter inactive
CC1(C)C(=O)Nc2ccccc2N1C(=O)COC(=O)Cc1ccccc1F	none (no result: aSyn 5UTR inh, KLF5 inhibitor)
FC(F)(F)c1nc(N2CCCC2)ncc1-c1nnnn1-c1ccc(Cl)cc1	none | Gli-Sufu confirm 54 | Gli cytotox 45 | Wnt3a counter inactive
Fc1cc2[nH]c(=S)[nH]c2c(Br)c1N1CCSCC1	none
CC(C)(C)c1ccc(-n2ncc3c2CCCC3NC(=O)c2ccncc2)cc1 (centres undefined)	none | Gli-Sufu confirm inactive | Gli cytotox inactive | Wnt3a counter inactive
COc1ccc(CC(=O)NNC(=O)CCC(=O)Nc2cc(C)ccc2C)cc1	Gli-Sufu block 82 | Gli-Sufu confirm inactive | Gli cytotox inactive | Wnt3a counter inactive
CCN(CC)S(=O)(=O)c1cccc(NC(=O)CCSc2ccc(Cl)cc2)c1	none (no result: Mdm2 MdmX PPI, Jurkat NFkB inh, 697 NFkB inh) | Gli-Sufu confirm inactive | Gli cytotox 28 | Wnt3a counter inactive
CC1CCCCC1NS(=O)(=O)c1ccc(S(=O)(=O)NCc2ccncc2)cc1 (centres undefined)	Gli-Sufu block 67 | Gli-Sufu confirm 59 | Gli cytotox inactive | Wnt3a counter inactive
Cc1cc(C(=O)CSc2nc(N)cc(=O)[nH]2)c(C)n1-c1ccc(OC(F)F)cc1	Gli-Sufu block 68 | Gli-Sufu confirm 65 | Gli cytotox 38 | Wnt3a counter inactive
COc1ccc(Cl)cc1C(=O)O/N=C(\N)c1ccccn1	none
COCCN(C(=O)CSc1nnc(-c2ccccc2F)n1N)c1c(N)n(Cc2ccccc2)c(=O)[nH]c1=O	none | Gli-Sufu confirm inactive | Gli cytotox inactive | Wnt3a counter inactive
Cn1cc(CNCc2ccccc2OCC(O)CN2CCc3ccccc3C2)cn1 (centres undefined)	Gli-Sufu block 55.5 | Gli-Sufu confirm inactive | Gli cytotox inactive | Wnt3a counter inactive
Nc1nnc(-c2cc3c(ccc4ccccc43)oc2=O)s1	none (no result: Mdm2 MdmX PPI, Gli-Sufu block, aSyn 5UTR inh, Jurkat NFkB inh, 697 NFkB inh)
CCOC(=O)c1ccc2c(c1)n(CC)c(/C=C/N(C)c1ccccc1)[n+]2CC	Gli-Sufu block 83 | Gli-Sufu confirm 86 | Gli cytotox 31 | Wnt3a counter 33
CCCN(CCC)CCN1C(=O)C2C(C(=O)Nc3ccc(C)cc3)C3C=CC2(O3)C1C(=O)NC1CCCCC1 (centres undefined)	none
Cc1ccc(OCC2Cn3c(nc4c3c(=O)[nH]c(=O)n4C)O2)cc1C (centres undefined)	none
COc1ccccc1C(=O)O/N=C(\N)c1ccccc1Cl	none
CN(C)S(=O)(=O)c1ccc(N2CCCC2)c(C(=O)NCC(=O)Nc2ccc(F)c(F)c2)c1	none (no result: aSyn 5UTR inh, KLF5 inhibitor)
O=C(c1nn2c(C(F)(F)F)cc(-c3ccccc3)nc2c1Cl)N1CCN2CCCC2C1 (centres undefined)	none
CCC(C)[C@H]1CN=C(N)N1CCc1cccc2ccccc12 (some centres undefined)	Gli-Sufu block 62 (no result: KLF5 inhibitor) | Gli-Sufu confirm 66 | Gli cytotox inactive | Wnt3a counter inactive
CC(=O)Nc1nc(-c2ccc([N+](=O)[O-])cc2)cs1	none
CC(C)(C)c1oc(C(=O)O)cc1CN1CCOCC1	none
O=C(c1cc(-c2ccco2)nc2ccccc12)N1CCN(c2ccc(F)cc2)CC1	Gli-Sufu block 64 | Gli-Sufu confirm inactive | Gli cytotox 34 | Wnt3a counter inactive
COc1ccc2ccccc2c1CNC(C)c1ccccc1 (centres undefined)	none
Cc1cc(S(=O)(=O)NCCCN2CCOCC2)c(Cl)cc1Cl	none
Cc1ccc(C)c(CN2C(=O)COc3ccc(C(=O)c4ccccc4C(=O)O)cc32)c1	none | Gli-Sufu confirm inactive | Gli cytotox inactive | Wnt3a counter inactive
COC(=O)[C@@H](c1ccccc1)N(C)S(=O)(=O)c1cccc(S(=O)(=O)N(C)[C@@H](C(=O)OC)c2ccccc2)c1	Gli-Sufu block 57.4 | Gli-Sufu confirm inactive | Gli cytotox 32.5 | Wnt3a counter inactive
CC(=O)Nc1ccc(S(=O)(=O)NCc2ccncc2)cc1	Gli-Sufu block 56 | Gli-Sufu confirm inactive | Gli cytotox inactive | Wnt3a counter inactive
CN(C)CCCNc1nc(-c2ccc(Cl)cc2)nc2ccccc12	Gli-Sufu block 69 | Gli-Sufu confirm inactive | Gli cytotox 27 | Wnt3a counter inactive
CN(C)P(=O)(Nc1cccc2ccccc12)Nc1cccc2ccccc12	none (no result: aSyn 5UTR inh, KLF5 inhibitor) | Gli-Sufu confirm inactive | Gli cytotox inactive | Wnt3a counter inactive
CC(C)(C)CNC(=O)c1cccc2c1C(=O)c1ccc(-c3cc4ccccc4o3)cc1S2(=O)=O	none (no result: aSyn 5UTR inh, KLF5 inhibitor)
CCc1ccccc1NC(=O)CN(c1cccc(OC)c1)S(C)(=O)=O	Gli-Sufu block 92 | Gli-Sufu confirm inactive | Gli cytotox inactive | Wnt3a counter inactive
COCCCNC(=O)c1ccc2c(=O)n(Cc3ccc(Cl)cc3)c(=S)[nH]c2c1	none
COc1ccc(Cc2nnc(NC(=O)c3cccc(C)c3)s2)cc1	none
O=C(N/N=C/c1cc2ccccc2nc1Cl)[C@H]1C[C@@H]1c1ccccc1	Gli-Sufu block 73 | Gli-Sufu confirm inactive | Gli cytotox inactive | Wnt3a counter inactive
COc1ccc2cc(C(=O)NCc3ccccc3)[nH]c2c1	none | Gli-Sufu confirm inactive | Gli cytotox inactive | Wnt3a counter inactive
Cc1ccccc1CNCc1ccc2c(c1)OCO2	none | Gli-Sufu confirm inactive | Gli cytotox inactive | Wnt3a counter inactive
O=C(C1CCCN1S(=O)(=O)c1cccc2nsnc12)N1CCN(c2ccc(F)cc2)CC1 (centres undefined)	Gli-Sufu block 58.2 | Gli-Sufu confirm inactive | Gli cytotox inactive | Wnt3a counter inactive
CC(OC(=O)CNC(=O)c1ccc2ccccc2c1)C(=O)N(C)C1CCCCC1 (centres undefined)	none (no result: KLF5 inhibitor)
CCCCc1nc2c(C)c(N)cnc2n1Cc1cccc([N+](=O)[O-])c1	none
CCN(CC)CCN1C(=O)C2C(C(=O)Nc3cc(C)cc(C)c3)C3C=CC2(O3)C1C(=O)NC1CCCCC1 (centres undefined)	Gli-Sufu block 64.3 | Gli-Sufu confirm inactive | Gli cytotox inactive | Wnt3a counter inactive
